The text below walks through data of publication PMC7862700, “An all-to-all approach to the identification of sequence-specific readers for epigenetic DNA modifications on cytosine”.

Test in all cases: DAPPL (digital affinity profiling via proximity ligation, sequencing); 10 mM Tris-HCl pH 7.5, 50 mM NaCl, 1 mM DTT, 4% glycerol, room temperature, 30 min; GST-TFs on glutathione beads, 16-mer random dsDNA library, 0.1% formaldehyde crosslink after washing; high values mean tight binding
Settings in all cases: protein: recombinant; tags: N-terminal GST; dsDNA, one strand shown

Experiment [1] deals with T1, FLI1 (Homo sapiens, UniProt Q01543 1-452).
T1 sequence: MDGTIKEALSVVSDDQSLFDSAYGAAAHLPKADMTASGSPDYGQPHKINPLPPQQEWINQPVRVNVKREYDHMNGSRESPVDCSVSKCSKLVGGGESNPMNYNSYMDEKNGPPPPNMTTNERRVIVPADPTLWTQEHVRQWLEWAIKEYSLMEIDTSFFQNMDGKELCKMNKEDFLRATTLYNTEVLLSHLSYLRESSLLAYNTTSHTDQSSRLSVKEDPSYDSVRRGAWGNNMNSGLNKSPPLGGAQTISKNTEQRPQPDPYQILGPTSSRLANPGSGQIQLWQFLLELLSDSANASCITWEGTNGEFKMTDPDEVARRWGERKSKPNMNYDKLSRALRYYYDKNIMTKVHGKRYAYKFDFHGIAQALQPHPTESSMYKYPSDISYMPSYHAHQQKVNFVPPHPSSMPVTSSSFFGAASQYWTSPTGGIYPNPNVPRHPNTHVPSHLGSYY
An outline of the steps: (§1)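 Beads coated with glutathione captured GST-fused human transcription factors that had been expressed in yeast, and the factors were then given DNA barcodes and pooled with a tag-only sample. The pools were incubated with 200 nmole of a random double-stranded 16-mer DNA library in Tris/NaCl/DTT/glycerol buffer for 30 min at room temperature, washed, crosslinked with 0.1% formaldehyde and proximity-ligated with BsaI/T4 ligase at 37 °C for 1 h. PCR amplification and Illumina NextSeq500 sequencing came last. Binding signal is each hexamer's read frequency for a factor divided by its frequency for the tag-only sample.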

The target in experiment [2] is T2, GABPA (Homo sapiens, UniProt Q06546 1-454).
T2 sequence: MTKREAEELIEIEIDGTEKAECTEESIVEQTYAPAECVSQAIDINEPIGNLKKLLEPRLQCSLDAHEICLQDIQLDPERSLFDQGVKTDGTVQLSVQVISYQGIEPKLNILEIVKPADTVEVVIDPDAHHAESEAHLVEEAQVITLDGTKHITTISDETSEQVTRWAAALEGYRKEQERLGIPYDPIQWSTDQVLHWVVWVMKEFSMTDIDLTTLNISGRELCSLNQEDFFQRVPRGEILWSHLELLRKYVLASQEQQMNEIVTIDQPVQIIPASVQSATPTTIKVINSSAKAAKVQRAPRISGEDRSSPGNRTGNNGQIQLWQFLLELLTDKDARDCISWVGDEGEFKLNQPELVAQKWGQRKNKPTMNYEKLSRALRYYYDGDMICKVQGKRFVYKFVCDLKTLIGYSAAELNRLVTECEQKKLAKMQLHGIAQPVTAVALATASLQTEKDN
An outline of the steps:
as §1

Experiment [3] concerns the target T3, ERG (Homo sapiens, UniProt P11308 1-479).
T3 sequence: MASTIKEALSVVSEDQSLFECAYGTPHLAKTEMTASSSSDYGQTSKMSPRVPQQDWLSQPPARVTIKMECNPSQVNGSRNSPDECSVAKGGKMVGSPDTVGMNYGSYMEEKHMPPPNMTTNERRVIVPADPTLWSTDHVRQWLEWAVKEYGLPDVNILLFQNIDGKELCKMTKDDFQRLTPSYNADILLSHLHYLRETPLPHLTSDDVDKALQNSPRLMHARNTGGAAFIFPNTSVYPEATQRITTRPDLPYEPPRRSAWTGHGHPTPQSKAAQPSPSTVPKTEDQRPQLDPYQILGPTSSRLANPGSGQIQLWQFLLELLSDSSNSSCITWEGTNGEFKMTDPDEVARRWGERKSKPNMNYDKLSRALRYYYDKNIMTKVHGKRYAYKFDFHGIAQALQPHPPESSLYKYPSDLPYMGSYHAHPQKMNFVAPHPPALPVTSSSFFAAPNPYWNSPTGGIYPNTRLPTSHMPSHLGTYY
In short, it runs like this:
as §1

Experiment [4] has as its target ELF1 (Homo sapiens, UniProt P32519 1-619). An outline of the steps:
as §1

The target of experiment [5] is T4, EHF (Homo sapiens, UniProt Q9NZC4 1-300).
T4 sequence: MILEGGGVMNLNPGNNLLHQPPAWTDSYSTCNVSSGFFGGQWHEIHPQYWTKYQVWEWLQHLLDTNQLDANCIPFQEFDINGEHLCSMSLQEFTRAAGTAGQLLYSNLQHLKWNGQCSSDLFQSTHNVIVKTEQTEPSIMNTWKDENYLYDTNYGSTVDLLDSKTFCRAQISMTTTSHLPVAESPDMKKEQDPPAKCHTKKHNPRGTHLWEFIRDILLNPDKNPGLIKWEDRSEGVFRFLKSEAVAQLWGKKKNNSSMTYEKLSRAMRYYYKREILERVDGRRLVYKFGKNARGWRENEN
An outline of the steps: as §1

The target of experiment [6] is SPIB (Homo sapiens, UniProt Q01892 1-262). An outline of the steps: as §1
Experiment [7] concerns the target T5, ELK3 (Homo sapiens, UniProt P41970 1-407).
T5 sequence: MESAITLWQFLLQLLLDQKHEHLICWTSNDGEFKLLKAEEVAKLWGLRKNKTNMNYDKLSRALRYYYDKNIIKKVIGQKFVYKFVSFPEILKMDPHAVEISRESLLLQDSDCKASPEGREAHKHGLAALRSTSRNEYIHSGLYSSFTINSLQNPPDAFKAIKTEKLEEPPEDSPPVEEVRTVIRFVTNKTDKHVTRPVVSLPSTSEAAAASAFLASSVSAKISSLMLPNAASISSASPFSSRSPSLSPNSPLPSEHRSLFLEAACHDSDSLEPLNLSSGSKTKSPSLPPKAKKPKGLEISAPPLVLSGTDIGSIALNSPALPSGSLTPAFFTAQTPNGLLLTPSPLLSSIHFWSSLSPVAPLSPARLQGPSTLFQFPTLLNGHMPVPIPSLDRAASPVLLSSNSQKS
In short, it runs like this: as §1

The target in experiment [8] is ETV5 (Homo sapiens, UniProt P41161 1-510). In short, it runs like this: as §1
Experiment [9] has as its target T6, SPIC (Homo sapiens, UniProt Q8N5J4 1-248).
T6 sequence: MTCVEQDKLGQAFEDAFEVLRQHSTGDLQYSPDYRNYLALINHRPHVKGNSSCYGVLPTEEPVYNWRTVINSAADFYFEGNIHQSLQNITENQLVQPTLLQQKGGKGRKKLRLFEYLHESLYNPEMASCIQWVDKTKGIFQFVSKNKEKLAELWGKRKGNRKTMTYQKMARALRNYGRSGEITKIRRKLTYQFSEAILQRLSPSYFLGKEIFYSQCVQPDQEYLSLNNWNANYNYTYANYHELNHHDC
An outline of the steps: as §1

Experiment [10] concerns the target ELF4 (Homo sapiens, UniProt Q99607 1-663). An outline of the steps:
as §1

Experiment [11] concerns the target ETV1 (Homo sapiens, UniProt P50549 1-477). In short, it runs like this:
as §1

For experiment [12], the target named is T7, ERF (Homo sapiens, UniProt P50548 1-548).
T7 sequence: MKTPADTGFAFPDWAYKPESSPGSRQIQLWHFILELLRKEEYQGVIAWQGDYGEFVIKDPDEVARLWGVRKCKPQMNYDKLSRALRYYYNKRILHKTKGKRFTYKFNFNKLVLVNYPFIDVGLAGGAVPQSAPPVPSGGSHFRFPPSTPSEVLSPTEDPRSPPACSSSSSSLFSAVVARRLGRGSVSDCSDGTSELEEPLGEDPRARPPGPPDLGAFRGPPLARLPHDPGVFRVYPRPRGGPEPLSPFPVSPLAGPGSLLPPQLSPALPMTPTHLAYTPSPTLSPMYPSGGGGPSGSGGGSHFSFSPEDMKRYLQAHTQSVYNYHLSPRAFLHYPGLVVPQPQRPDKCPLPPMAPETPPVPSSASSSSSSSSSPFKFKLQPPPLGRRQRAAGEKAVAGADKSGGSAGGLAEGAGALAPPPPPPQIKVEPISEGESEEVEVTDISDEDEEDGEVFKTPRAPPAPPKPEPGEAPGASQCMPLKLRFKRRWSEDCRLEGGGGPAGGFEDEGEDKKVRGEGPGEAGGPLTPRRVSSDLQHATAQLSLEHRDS
In short, it runs like this: as §1

Experiment [13] addresses T8, ETV3L (Homo sapiens, UniProt Q6ZN32 1-361).
T8 sequence: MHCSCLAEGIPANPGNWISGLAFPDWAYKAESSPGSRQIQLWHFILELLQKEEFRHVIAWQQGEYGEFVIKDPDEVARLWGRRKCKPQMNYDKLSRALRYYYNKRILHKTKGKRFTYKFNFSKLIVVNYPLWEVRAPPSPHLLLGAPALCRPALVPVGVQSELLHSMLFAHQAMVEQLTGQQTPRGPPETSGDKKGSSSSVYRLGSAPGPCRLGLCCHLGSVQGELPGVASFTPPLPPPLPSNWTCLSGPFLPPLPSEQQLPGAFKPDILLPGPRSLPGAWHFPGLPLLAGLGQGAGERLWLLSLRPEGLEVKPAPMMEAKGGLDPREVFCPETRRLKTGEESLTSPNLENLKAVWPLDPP
An outline of the steps: as §1

Experiment [14] concerns the target T9, ETS2 (Homo sapiens, UniProt P15036 1-469).
T9 sequence: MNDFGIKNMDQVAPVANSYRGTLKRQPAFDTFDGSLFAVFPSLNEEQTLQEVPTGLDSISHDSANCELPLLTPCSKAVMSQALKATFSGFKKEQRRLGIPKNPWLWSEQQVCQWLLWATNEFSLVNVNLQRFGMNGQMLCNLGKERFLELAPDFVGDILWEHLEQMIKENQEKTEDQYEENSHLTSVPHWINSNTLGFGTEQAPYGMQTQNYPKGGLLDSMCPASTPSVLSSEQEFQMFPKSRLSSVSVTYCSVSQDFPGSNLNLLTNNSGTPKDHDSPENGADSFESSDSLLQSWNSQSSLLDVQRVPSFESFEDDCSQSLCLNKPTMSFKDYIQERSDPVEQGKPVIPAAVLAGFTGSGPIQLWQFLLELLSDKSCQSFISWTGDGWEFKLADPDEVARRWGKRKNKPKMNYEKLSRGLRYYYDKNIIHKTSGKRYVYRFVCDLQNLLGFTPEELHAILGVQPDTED
In short, it runs like this:
as §1

In experiment [15] the target is T10, ETV3 (Homo sapiens, UniProt P41162-2 1-143).
T10 sequence: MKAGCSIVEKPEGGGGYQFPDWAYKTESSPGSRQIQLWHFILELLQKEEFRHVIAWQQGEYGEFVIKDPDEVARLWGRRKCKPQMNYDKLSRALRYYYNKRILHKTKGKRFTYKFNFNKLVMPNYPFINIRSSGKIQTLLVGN
An outline of the steps:
as §1

Sequence of ETV1 (P50549 whole entry): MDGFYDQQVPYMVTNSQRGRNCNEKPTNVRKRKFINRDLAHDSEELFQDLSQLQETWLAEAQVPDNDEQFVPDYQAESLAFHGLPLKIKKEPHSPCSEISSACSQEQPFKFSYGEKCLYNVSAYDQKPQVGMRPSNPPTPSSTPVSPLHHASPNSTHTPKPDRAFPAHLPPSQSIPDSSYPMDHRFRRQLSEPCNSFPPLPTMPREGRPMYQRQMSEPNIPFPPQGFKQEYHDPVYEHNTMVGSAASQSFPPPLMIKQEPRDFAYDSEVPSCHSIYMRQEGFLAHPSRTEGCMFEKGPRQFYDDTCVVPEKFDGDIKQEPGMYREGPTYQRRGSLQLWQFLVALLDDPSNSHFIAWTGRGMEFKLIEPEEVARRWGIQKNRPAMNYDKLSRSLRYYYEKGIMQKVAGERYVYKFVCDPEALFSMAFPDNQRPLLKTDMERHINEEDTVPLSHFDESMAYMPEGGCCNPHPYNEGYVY
Sequence of ELF4 (Q99607 whole entry): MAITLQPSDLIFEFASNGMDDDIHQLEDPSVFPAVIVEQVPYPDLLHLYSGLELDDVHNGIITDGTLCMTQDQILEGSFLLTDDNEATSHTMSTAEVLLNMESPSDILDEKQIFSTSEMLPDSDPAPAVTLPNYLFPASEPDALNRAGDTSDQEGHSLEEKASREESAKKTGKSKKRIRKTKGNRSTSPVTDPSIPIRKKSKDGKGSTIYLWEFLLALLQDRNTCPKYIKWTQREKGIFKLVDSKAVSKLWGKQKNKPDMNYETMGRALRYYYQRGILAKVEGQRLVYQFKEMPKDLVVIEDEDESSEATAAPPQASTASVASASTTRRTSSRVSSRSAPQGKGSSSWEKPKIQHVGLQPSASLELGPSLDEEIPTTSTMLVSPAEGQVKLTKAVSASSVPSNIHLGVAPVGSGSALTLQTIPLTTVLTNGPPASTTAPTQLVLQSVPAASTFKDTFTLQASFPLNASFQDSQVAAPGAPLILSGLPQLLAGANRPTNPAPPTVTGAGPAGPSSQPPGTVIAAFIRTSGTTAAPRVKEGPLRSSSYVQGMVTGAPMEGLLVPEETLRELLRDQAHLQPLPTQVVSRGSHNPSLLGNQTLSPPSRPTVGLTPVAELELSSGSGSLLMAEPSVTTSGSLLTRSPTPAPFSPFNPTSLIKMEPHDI
Sequence of ELF1 (P32519 whole entry): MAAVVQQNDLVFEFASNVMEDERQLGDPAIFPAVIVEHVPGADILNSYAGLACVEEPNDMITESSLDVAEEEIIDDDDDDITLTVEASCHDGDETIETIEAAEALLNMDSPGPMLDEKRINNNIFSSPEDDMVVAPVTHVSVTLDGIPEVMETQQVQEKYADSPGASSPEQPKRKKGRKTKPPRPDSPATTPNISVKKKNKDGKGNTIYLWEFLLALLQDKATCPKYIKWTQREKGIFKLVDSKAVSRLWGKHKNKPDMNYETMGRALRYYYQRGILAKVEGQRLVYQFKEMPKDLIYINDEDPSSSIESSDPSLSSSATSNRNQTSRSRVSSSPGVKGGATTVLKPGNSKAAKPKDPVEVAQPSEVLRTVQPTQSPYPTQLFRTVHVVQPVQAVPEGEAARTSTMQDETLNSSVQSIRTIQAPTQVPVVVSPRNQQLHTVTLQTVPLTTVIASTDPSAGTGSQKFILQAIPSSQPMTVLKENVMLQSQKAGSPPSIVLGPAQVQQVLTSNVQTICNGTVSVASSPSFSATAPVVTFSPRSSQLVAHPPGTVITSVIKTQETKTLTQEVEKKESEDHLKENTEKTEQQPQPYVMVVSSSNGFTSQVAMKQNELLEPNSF
Sequence of ETV5 (P41161 whole entry): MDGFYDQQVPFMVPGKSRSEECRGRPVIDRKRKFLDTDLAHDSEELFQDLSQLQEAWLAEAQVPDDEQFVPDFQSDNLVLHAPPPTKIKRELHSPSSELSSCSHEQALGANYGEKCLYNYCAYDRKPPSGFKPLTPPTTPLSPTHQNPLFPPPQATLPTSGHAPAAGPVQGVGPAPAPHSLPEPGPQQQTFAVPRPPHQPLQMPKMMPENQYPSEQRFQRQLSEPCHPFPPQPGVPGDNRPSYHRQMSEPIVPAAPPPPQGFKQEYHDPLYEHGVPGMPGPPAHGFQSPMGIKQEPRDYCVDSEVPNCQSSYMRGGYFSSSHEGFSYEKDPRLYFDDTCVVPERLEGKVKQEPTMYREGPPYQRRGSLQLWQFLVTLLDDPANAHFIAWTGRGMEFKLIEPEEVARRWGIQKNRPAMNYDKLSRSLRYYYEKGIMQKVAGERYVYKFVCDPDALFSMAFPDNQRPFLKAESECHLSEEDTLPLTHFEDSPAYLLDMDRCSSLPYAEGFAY
Sequence of SPIB (Q01892 whole entry): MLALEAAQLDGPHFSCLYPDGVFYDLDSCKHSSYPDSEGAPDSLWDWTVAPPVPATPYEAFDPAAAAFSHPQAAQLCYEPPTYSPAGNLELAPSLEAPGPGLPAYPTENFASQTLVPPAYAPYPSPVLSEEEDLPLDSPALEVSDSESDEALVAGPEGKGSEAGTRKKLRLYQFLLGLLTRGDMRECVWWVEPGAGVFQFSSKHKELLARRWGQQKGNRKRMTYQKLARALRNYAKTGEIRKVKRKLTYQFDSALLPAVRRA

Take TCGCTG: the binding signal in [1] was 1.02 fold enrichment (6-mer frequency, TF over GST control); in [2], 1.01 fold enrichment (6-mer frequency, TF over GST control); in [3], 1.02 fold enrichment (6-mer frequency, TF over GST control); in [4] it was 1.05 fold enrichment (6-mer frequency, TF over GST control); in [5], 1.1 fold enrichment (6-mer frequency, TF over GST control); in [6], 1.22 fold enrichment (6-mer frequency, TF over GST control). For the same sequence, the binding signal in experiment [7] was 1.23 fold enrichment (6-mer frequency, TF over GST control); in experiment [8], 1.11 fold enrichment (6-mer frequency, TF over GST control); in experiment [9], 1.19 fold enrichment (6-mer frequency, TF over GST control); in experiment [10], 1.05 fold enrichment (6-mer frequency, TF over GST control); in experiment [11], 1.15 fold enrichment (6-mer frequency, TF over GST control); in experiment [12], 1.16 fold enrichment (6-mer frequency, TF over GST control). Further, the binding signal in experiment [13] was 1.05 fold enrichment (6-mer frequency, TF over GST control); in experiment [14], 1.12 fold enrichment (6-mer frequency, TF over GST control); in experiment [15], 1.13 fold enrichment (6-mer frequency, TF over GST control).
